Test results reported in PubChem BioAssay AID720504 (National Center for Advancing Translational Sciences (NCATS), 2013).
About 10,000 (2.8%) of roughly 360,000 compounds were called active. Roughly 4% stayed inconclusive and do not appear here. Calls follow the shape of the dose curve; as a rule, active = well fitted inhibition curve with a large enough effect; inconclusive = small, poorly fitted or top-dose-only effect; inactive = flat fitted curve, though single readings scatter. The list comes from a sample in which actives are over-represented; it also holds similar structures and randomly drawn compounds.

target: Serine/threonine-protein kinase PLK1 (Homo sapiens) (UniProt P53350); assay: qHTS for Inhibitors of PLK1-PDB (polo-like kinase 1 - polo-box domain): Primary Screen; conditions: Plk1 PBD binding of FITC phosphopeptide, fluorescence polarization; also: nearly all actives have a fitted effect of over 65% in size; as to Max response, negative = inhibition: series mostly up to about 57 µM
Sequence (P53350 whole entry, looked up, the tested form may be a part): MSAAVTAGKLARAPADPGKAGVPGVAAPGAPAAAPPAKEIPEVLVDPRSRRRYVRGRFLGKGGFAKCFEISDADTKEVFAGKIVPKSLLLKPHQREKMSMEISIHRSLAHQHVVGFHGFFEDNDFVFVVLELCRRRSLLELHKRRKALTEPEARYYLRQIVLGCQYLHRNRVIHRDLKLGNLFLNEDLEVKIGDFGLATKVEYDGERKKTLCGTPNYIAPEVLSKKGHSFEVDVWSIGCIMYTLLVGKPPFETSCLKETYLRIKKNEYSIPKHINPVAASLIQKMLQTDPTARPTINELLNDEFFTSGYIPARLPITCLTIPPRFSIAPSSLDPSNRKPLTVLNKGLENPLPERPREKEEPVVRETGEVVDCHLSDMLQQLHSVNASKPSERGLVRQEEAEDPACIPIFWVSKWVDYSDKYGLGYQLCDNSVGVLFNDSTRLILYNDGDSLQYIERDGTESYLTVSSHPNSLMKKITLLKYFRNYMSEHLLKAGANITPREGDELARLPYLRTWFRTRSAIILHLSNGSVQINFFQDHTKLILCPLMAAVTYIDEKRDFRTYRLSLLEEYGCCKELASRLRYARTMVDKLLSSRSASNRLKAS
% is scaled to controls: 0 for no effect and ±100 for the full control effect; potency is read from the fitted curve at half-maximal effect.

Potency, active:
Cc1cc(C(=O)COC(=O)c2cccs2)c(C)n1-c1c(C)n(C)n(-c2ccccc2)c1=O 29.9 µM
COc1cc(C(=S)NCc2ccccc2)cc(Br)c1O 4.23 µM
S=c1[nH]nc(-c2cccs2)n1/N=C/c1cccs1 37.7 µM
Cc1ccc(CSCC2Nc3ccc(C(=O)N4CCN(c5ccc(F)cc5)CC4)cc3NC2=O)cc1 (centres undefined) 8.44 µM
CSc1ncc(Sc2ccccc2)c(C(=O)O)n1 23.8 µM
COc1cc(/C=N\Nc2nc(-c3cccs3)c(NC(C)=O)s2)ccc1O 26.7 µM
CCCCCCC(O)(CCN1CCCCC1)c1ccccc1 (centres undefined) 29.9 µM
Cc1cc(NC(=O)Nc2ccccc2[N+](=O)[O-])no1 10.6 µM
FC(F)(F)C1CCCN(c2nsc3ccccc23)C1 (centres undefined) 1.5 µM
O=C(Oc1ccc(C(=S)N2CCOCC2)cc1)c1ccc(F)cc1 21.2 µM
O=C(CSc1nc2ccccc2o1)N/N=C/c1ccccc1C(=O)O 26.7 µM
COc1ccc([C@H]2CC(=O)C=C(c3ccc(CO)cc3)C2)cc1 23.8 µM
COc1cccc(NC(=O)CCc2nnc3ccc(N4CCC(C)CC4)nn23)c1 26.7 µM
CCCC(=O)N1CCc2[nH]c3ccccc3c2C1 26.7 µM
O=C(NC1CCN(C(=S)NCc2ccco2)CC1)c1ccc(F)cc1 23.8 µM
CCOc1ccc2c(c1)c(=O)c(S(=O)(=O)c1ccc(C)cc1)cn2CC 26.7 µM
CCS(=O)(=O)c1cc([N+](=O)[O-])c(Sc2ccccc2N)s1 23.8 µM
CCC(C)(C)NC(=O)C(c1cccc(OC)c1OC)N(CC(C)C)C(=O)CCC(=O)Nc1cc(C)on1 (centres undefined) 10.6 µM
Cc1cccc(NC(=S)N2CCC(C(=O)c3ccc(F)cc3)CC2)c1 2.99 µM

Max response, negative = inhibition, inactive:
O=C(C1=C(O)C(=O)N(c2ncccn2)C1c1cccs1)c1ccco1 (centres undefined) -18.5%
CC1CCC(NS(=O)(=O)c2ccc3c(c2)n(C)c(=O)c(=O)n3C)CC1 (centres undefined) -1.85%
CCCc1nc2sc3c(c2c(=O)n1NC(=O)CCCl)CCCC3 -16.7%
CC(C)Cc1ccc(-c2cc3nc(NCc4cccc(Cl)c4)ccn3n2)cc1 -0.174%
C=CCOc1ccccc1CNn1c(C)n[nH]c1=S -12.8%
Cc1ccc(C(=O)N(CN2CCCC2=O)c2ccc(F)cc2)cc1 -5.15%
COc1ccc(N)c(C)c1 -0.841%
CC(=O)Nc1cccc(-c2cc(NC(C)=O)c3ncc(-c4ccccc4)n3c2)c1 -16.7%
O=S1(=O)CC(N2CCN(CCO)CC2)CN1Cc1cn(Cc2cccc(Cl)c2)nn1 (centres undefined) -6.24%
CCN(CC)C(=O)C1=C(C)N(Cc2ccccc2)C(=O)C(CC(=O)NC(c2ccccc2)c2ccccc2)C1 (centres undefined) -7.71%
Cc1ccc(F)c(S(=O)(=O)NC(=O)C2(C)CCN2C(=O)c2ccco2)c1 (centres undefined) -2.63%
Cc1ccccc1NC(=O)Cc1nc(COC(=O)C(C)(C)Oc2ccc(Cl)cc2)cs1 -1.61%
Cc1csc(NC(=O)c2ccc(-c3ccc(Cl)cc3Cl)o2)n1 -15%
CS(=O)(=O)c1ccc2c(c1)SC1=NC(=O)/C(=C/c3ccco3)C(=N)N12 -3.25%
O=C1NC[C@H](CCCCN2C[C@H](Cc3ccc(O)cc3)N(CCc3ccccc3)C(=O)C2=O)N(CCc2ccccc2)C1=O -1.17%
CCOc1cc(C=NNC(=O)CCCC(=O)NN=Cc2ccc(O)c(OCC)c2)ccc1O -0.399%
N#CCSc1ccccc1NC(=O)CN1C(=O)NC(CCc2ccccc2)C1=O (centres undefined) 1.14%
CCN(CC)C(=O)C1=C(C)N(Cc2ccc(C(C)(C)C)cc2)C(=O)C(CC(=O)NCc2cccc3ccccc23)C1 (centres undefined) -4.44%
CCCCCCn1c(=O)n2n(c1=O)C[C@]1(OC(=O)NCc3ccc(OC)c(OC)c3)CN(S(=O)(=O)c3ccc(C)cc3)C[C@]1(O)C2 -2.55%
Cc1cc(C)n(-c2nc(O)cc(=O)[nH]2)n1 -2.57%
CC1(Oc2cccc(F)c2)CCN(Cc2ccccc2OC(F)F)C1 (centres undefined) -10.6%
Fc1cccc(Cc2c(-c3ccc(Cl)cc3)nc3ccc(Cl)cn23)c1 9.81%
COc1ccc(C2=Nc3ccccc3NC(=O)C2N(C(=O)c2cc3ccccc3[nH]2)c2ccccc2)cc1 (centres undefined) 5.46%
CS(=O)(=O)c1ccc(C(=O)NNC(=O)c2cccs2)cc1 -0.622%
CCc1nnc(SCc2cccc(F)c2)nc1CC 1.21%
CCOc1ccc(Cl)cc1-c1cc(C(=O)NCc2cccs2)[nH]n1 -0.638%
c1ccc(-c2cc(N3CCCCC3)c3ccccc3n2)cc1 -13.3%
COCOCCn1cc(CN2CCS(=O)(=O)N(Cc3ccc(-c4cccc(N(C)C)c4)cc3)C(CC(C)C)C2=O)nn1 (centres undefined) -14.2%
COc1cccc(CNc2nc3cc(-c4csc5ccccc45)sc3c(=O)n2C)c1 -2.77%
COc1cccc(NC(=O)CCNS(=O)(=O)c2ccc3c(c2)oc(=O)n3C)c1 -5.8%
C=CCC(NC(=O)Cc1ccccc1)C(=O)NCCC (centres undefined) -11.6%
COC(=O)c1sccc1NC(=O)c1ccc(Cl)cc1 -7.12%
COCCCNC(=O)c1cccc2c(-c3ccc(O)c(OC)c3)coc12 -12.1%
Cc1nc2ccccc2nc1CC(O)(c1ccccc1)c1ccccc1 -15.9%
COc1ccc(-c2ccc(C(=O)NCCN3CCOCC3)c3occc23)c(C)c1 -10.9%
O=C1NC[C@H](Cc2ccc(O)cc2)N(C[C@@H]2CCCN2C[C@H](Cc2ccccc2)N2C[C@H](Cc3ccccc3)N(CC3CCCCC3)C(=O)C2=O)C1=O -9.78%
COC(=O)c1cn(C(=O)c2ccc(Cl)cc2)c2ccccc12 -5.55%
CS(=O)(=O)c1cccc(-c2ccc3nncn3c2)c1 -8.79%
CN(Cc1cn(Cc2ccc(C(F)(F)F)cc2)nn1)C1CN(Cc2cn(Cc3ccc(C(F)(F)F)cc3)nn2)S(=O)(=O)C1 (centres undefined) -2.76%
COc1ccc(-c2cnc3c(c2)C(=O)N([C@H](C)CO)C[C@@H](C)[C@H](CN(C)Cc2ccccc2)O3)cc1 -12.1%
CC(=O)Oc1ccc(Cn2c(C)c(C(=O)NCc3ccc(C#N)cc3)sc2=O)cc1 -2.92%
Cc1ccccc1C(=O)Nc1ccccc1NC(=O)c1ccccc1C -16.3%
O=C(O)COc1nsnc1N1CCOCC1 -5.74%
O=C(NCc1ccc2c(c1)OCO2)c1cc(F)c(F)cc1Cl -7.37%
Cc1ccc(S(=O)(=O)N2[C@@H](Cc3ccccc3)CO[C@H]2CC(=O)OCc2ccccc2)cc1 0.144%
COc1ccc(-c2[nH][nH]c(=O)c2NC(=O)c2ccc([N+](=O)[O-])cc2)cc1 -12.4%
CCCn1c(SCC(N)=O)nnc1C(C)C -6.68%
COCCCNC(=O)c1ccc(-c2c(C)noc2C)c2ccoc12 -2.73%
O=C1[C@H]2[C@@H](c3ccc(C(F)(F)F)cc3)N[C@]3(CCCN(Cc4ccc(Br)cc4)C3=O)[C@H]2C(=O)N1Cc1ccccc1 8.62%
CCOc1cc(/C=N/O)ccc1OCc1ccccc1F 5.59%
CCn1c(SCC(=O)N2CCCC2=O)nc2ccccc21 -10%
Cc1cc2cc3n(c2nn1)N=C(Cl)CC3 -3.02%
CCOC1=C2[C@@H](CN(S(=O)(=O)c3ccc(C)cc3)[C@H]2c2ccccc2F)[C@H]2C(=O)N(Cc3ccccc3)C(=O)[C@H]2C1 -14.5%
O=C(Nc1ccccc1-c1nnn(CC(=O)N2CCN(c3ccccc3)CC2)n1)c1cccs1 -6.64%
Cc1ccc(NC(=O)CCNS(=O)(=O)c2ccc3c(c2)oc(=O)n3C)cc1C 0.556%
CCc1nc2c(OCc3ccccc3)cccn2c1N(C)C(=O)c1ccco1 3.35%
Nc1ccc2nn(-c3ccc(Cl)cc3)nc2c1 -7.93%
O=C(CSc1nnc(-c2ccccn2)n1-c1ccccc1)Nc1ccc2c(c1)OCO2 -6.44%
Cn1cnc(S(=O)(=O)N2C[C@@H](O)COC[C@@H]3O[C@H](CC(=O)NC4CCC4)CC[C@H]32)c1 -0.717%
CCc1ccc(OC2(C)CCN(CCOc3ccc(C)cc3)C2)cc1 (centres undefined) 0.495%
COc1ccc(NC(=O)C2(C)Cc3c(-c4ccc(C(N)=O)cc4)ccnc3O2)cc1 (centres undefined) -13.3%
O=C1OCCOC2CCCc3oc(-c4ccccc4)c1c32 (centres undefined) -1.47%
CCNC(=O)C1(C)CCCN(C(=O)c2c(C)noc2C)C1 (centres undefined) -0.543%
O=C(COC(=O)c1cccc(Cl)c1Cl)NC1CCCCCC1 -7.54%
CCCn1c(=N)n(CC(=O)c2ccc(Cl)c(Cl)c2)c2ccccc21 -14%
COc1cccc(NC(=O)C2(C)CCN2C(=O)CCC2CCCC2)c1 (centres undefined) 1.49%
CC(=O)c1c(C)[nH]c(=S)c(C#N)c1-c1ccc(F)cc1 -8.58%
CSCCC(c1nnnn1Cc1ccccc1)N1CCN(C/C=C/c2ccccc2)CC1 (centres undefined) -5.15%
CC(Sc1nnc(COc2ccccc2)n1-c1ccccc1)C(=O)O (centres undefined) -5.44%
COc1ccc(S(=O)(=O)N(C)C[C@H]2OCc3cnnn3CCCC(=O)N([C@H](C)CO)C[C@H]2C)cc1 -13.3%
